This passage reports AC50 and outcome results from PubChem BioAssay (EPA / NIEHS).

Each structure is given as a SMILES string. Records with an inconclusive call do not appear. Activity calls are given as the source filed them. The calls were made as follows: active = hit-call score of the fitted dose curve at least 0.9, where 1 is the maximum; inconclusive = response in the unintended direction; inactive = score below 0.9.

Chain of human Dopamine Receptor D4.4 (DRD4.4), DRD4 (gene 1815) (P21917 whole entry, looked up): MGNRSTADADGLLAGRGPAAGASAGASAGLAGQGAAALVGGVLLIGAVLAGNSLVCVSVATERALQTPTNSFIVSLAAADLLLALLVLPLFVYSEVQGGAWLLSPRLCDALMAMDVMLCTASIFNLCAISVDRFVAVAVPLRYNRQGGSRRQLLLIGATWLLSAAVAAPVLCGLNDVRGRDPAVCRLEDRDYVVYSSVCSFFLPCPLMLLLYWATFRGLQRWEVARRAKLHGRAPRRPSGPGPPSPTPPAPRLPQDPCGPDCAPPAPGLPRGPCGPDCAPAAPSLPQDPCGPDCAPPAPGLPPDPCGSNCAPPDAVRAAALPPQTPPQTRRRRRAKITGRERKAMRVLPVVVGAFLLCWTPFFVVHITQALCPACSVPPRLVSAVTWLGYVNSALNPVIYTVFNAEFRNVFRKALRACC
Chain of Beta-2 adrenergic receptor (Homo sapiens) (P07550 whole entry, looked up): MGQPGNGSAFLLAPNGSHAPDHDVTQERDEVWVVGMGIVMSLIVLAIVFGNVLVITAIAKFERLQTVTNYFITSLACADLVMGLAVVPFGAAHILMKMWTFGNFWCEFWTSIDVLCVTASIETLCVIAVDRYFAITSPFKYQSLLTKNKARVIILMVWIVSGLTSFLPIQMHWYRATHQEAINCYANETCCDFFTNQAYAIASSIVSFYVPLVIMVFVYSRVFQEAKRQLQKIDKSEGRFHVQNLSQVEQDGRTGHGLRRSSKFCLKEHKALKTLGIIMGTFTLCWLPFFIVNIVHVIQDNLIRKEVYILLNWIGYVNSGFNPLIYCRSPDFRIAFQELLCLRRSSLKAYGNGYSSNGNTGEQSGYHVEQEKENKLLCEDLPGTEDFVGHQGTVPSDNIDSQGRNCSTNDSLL

The target in the first experiment is human Adrenergic, Alpha 2c Receptor (Adra2C), ADRA2C (gene 152) (UniProt P18825). In words: NVS_GPCR_hAdra2C: NovaScreen (NVS) G Protein-Coupled Receptor Assay for human Adrenergic, Alpha 2c Receptor (Adra2C) (AID 2283259). In short, it runs like this: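 Radioligand binding on Sf9-expressed receptor membranes, 1 h after chemical dosing, filter-based scintillation read-out. Loss of binding fitted positively versus DMSO; primary duplicate screen at 25 uM, actives retested in concentration series.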
Chain of human Adrenergic, Alpha 2c Receptor (Adra2C), ADRA2C (gene 152) (P18825 whole entry, looked up): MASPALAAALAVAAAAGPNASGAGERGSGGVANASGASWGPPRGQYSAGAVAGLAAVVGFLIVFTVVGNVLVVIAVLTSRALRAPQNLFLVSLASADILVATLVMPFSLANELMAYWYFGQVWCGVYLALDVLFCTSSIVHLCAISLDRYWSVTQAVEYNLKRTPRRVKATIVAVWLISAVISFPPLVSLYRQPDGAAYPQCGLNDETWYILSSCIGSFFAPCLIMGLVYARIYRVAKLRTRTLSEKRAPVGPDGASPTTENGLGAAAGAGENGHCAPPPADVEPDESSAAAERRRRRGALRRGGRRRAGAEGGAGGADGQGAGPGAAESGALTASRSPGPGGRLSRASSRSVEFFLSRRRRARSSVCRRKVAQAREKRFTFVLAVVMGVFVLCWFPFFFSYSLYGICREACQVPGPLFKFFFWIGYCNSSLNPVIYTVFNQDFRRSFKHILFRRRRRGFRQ
As for `O=C(O)C(F)(F)C(F)(F)C(F)(F)C(F)(F)C(F)(F)C(F)(F)C(F)(F)C(F)(F)C(F)(F)F`, the AC50 is 10.9 µM (active).

With `O=C(O)C(F)(F)C(F)(F)C(F)(F)C(F)(F)C(F)(F)C(F)(F)C(F)(F)C(F)(F)F`, the concentration at half-maximal activity (AC50) is 25 µM (active).

Take `CCCCCCCCCC[N+](C)(C)CCCCCCCCCC`: the AC50 is 3.53 µM (active).

For `Oc1ccc(C(c2ccc(O)cc2)(C(F)(F)F)C(F)(F)F)cc1`, the AC50 is 10.7 µM (active).

Consider `CC(C)(c1ccccc1)c1ccc(O)cc1`, for which the AC50 was 9.37 µM (active).

The target of the next experiment is Beta-2 adrenergic receptor (Homo sapiens) (UniProt P07550). In words: NVS_GPCR_hAdrb2: NovaScreen (NVS) G Protein-Coupled Receptor Assay for human Adrenergic, Beta 2 Receptor (Adrb2) (AID 2283261). In short, it runs like this:
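Filter-based radioligand binding using receptor prepared from CHO cells, 1 h incubation, scintillation counting. Primary screen in duplicate at 25 uM, actives retested in concentration series; loss of binding relative to DMSO.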
For the compound `CCCCCCCCCC[N+](C)(C)CCCCCCCCCC`, the AC50 is 17.5 µM (active).

With `CN(C)c1nc(=O)n(C2CCCCC2)c(=O)n1C`, the outcome was inactive.

Regarding `Oc1ccc(C(c2ccc(O)cc2)(C(F)(F)F)C(F)(F)F)cc1`, the AC50 was 25 µM (active).

A further experiment deals with human Adrenergic, Beta 3 Receptor (Adrb3), ADRB3 (gene 155) (UniProt P13945). In words: NVS_GPCR_hAdrb3: NovaScreen (NVS) G Protein-Coupled Receptor Assay for human Adrenergic, Beta 3 Receptor (Adrb3) (AID 2283262). In short, it runs like this: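 Membranes from SK-N-MC cells pretreated with isoproterenol and 8-bromo-cAMP were used in a radioligand competitive displacement binding assay. Binding was read by filter-based scintillation counting 1 hour after dosing. Primary screening was in duplicate at 25 uM, with concentration series in follow-up.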
Chain of human Adrenergic, Beta 3 Receptor (Adrb3), ADRB3 (gene 155) (P13945 whole entry, looked up): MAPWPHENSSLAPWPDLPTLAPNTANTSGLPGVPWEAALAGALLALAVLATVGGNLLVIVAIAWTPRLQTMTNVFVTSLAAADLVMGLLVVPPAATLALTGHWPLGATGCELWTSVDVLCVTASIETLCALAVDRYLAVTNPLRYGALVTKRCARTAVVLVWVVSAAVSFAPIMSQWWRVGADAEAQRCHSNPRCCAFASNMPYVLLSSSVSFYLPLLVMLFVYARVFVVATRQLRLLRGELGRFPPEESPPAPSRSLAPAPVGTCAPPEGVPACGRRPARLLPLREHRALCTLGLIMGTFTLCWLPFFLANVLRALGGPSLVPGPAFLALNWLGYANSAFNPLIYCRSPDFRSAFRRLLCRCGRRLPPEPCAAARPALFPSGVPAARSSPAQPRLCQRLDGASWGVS
Take `CCCCCCCCCC[N+](C)(C)CCCCCCCCCC`: the AC50 is 7.1 µM (active).

For the compound `Oc1ccc(C(c2ccc(O)cc2)(C(F)(F)F)C(F)(F)F)cc1`, the outcome was inactive.

For `c1cc2ccc3cccc4ccc(c1)c2c34`, the result was inactive.

Another experiment addresses human Dopamine Receptor D4.4 (DRD4.4), DRD4 (gene 1815) (UniProt P21917). In words: NVS_GPCR_hDRD4.4: NovaScreen (NVS) G Protein-Coupled Receptor Assay for human Dopamine Receptor D4.4 (DRD4.4) (AID 2283264). On the procedure:
NVS_GPCR_hDRD4.4 is a biochemical, single-readout assay that uses extracted gene-proteins from CHO in a cell-free assay. Measurements were taken 1 hour after chemical dosing in a 96-well plate.NVS_GPCR_hDRD4.4 is one of one assay component(s) measured or calculated from the NVS_GPCR_hDRD4.4 assay. It is designed to make measurements of radioligand binding, a form of binding reporter, as detected with scintillation counting signals by Filter-based radiodetection technology.Data from the assay component NVS_GPCR_hDRD4.4 was analyzed into 1 assay endpoint. This assay endpoint, NVS_GPCR_hDRD4.4, was analyzed in the positive analysis fitting direction relative to DMSO as the negative control and baseline of activity. Using a type of binding reporter, loss-of-signal activity can be used to understand changes in the binding as they relate to the gene DRD4. Furthermore, this assay endpoint can be referred to as a primary readout, because the performed assay has only produced 1 assay endpoint. To generalize the intended target to other relatable targets, this assay endpoint is annotated to the gpcr intended target family, where the subfamily is rhodopsin-like receptor.
Binding assays used specific radioligands (tritiated, iodinated) with non-radioactive competitive displacement ligands in agonist or antagonist protocols (as indicated) and various reference compounds and inhibitors to titrate specific binding to receptors and transporters. Most enzyme assays (CYPs, kinases, phosphatases, proteases, HDACs) used recombinant protein and specific substrates (fluorescence mostly, some colorimetric and radioactive) and inhibitors, followed by a biochemical separation of substrate and product. All assays for the biochemical HTS were initially run in duplicate at a single concentration (10 uM for CYP450 assays and 25 uM for all others). […] Each assay was run with positive and negative controls, and concurrent controls on every plate. The follow-up (secondary) screen tested active chemical-pairs in concentration series, as well as a few additional assays not tested in the primary screen, some selected negative inactives, and several cases re-run in the concentration series for confirmatory purposes.
Turning to `O=C(O)C(F)(F)C(F)(F)C(F)(F)C(F)(F)C(F)(F)C(F)(F)C(F)(F)C(F)(F)C(F)(F)F`, the AC50 was 25 µM (active).

For `COc1ccc(O)c(C(C)(C)C)c1`, the compound was classed as inactive.

`CCCCCCCCCC[N+](C)(C)CCCCCCCCCC`: the AC50 was 25 µM (active).

For `Oc1ccc(C(c2ccc(O)cc2)(C(F)(F)F)C(F)(F)F)cc1`, the AC50 is 14.1 µM (active).

The target in a further experiment is human Dopamine Receptor D2 (DRD2), DRD2 (gene 1813) (UniProt P14416). In words: NVS_GPCR_hDRD2s: NovaScreen (NVS) G Protein-Coupled Receptor Assay for human Dopamine Receptor D2 (DRD2) (AID 2283266). In short, it runs like this: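 Radioligand displacement used human DRD2 membranes extracted from CHO cells and was read by filter-based scintillation counting after 1.5 hours. Primary screening was in duplicate at 25 uM. Loss of signal versus DMSO was fitted, with concentration series in follow-up.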
Chain of human Dopamine Receptor D2 (DRD2), DRD2 (gene 1813) (P14416 whole entry, looked up): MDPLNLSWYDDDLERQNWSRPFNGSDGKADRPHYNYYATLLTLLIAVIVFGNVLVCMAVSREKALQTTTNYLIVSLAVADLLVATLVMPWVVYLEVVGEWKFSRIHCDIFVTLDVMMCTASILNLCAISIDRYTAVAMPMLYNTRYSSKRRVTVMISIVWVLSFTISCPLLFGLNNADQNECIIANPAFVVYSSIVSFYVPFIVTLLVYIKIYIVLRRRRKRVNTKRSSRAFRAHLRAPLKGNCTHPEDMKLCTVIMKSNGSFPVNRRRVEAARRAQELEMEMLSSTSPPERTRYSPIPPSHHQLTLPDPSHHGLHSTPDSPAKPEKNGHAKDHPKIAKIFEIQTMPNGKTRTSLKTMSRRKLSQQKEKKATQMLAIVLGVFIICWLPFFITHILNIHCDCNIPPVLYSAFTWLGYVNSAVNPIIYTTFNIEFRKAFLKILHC
For `COc1ccc(O)c(C(C)(C)C)c1`, the half-maximal activity concentration (AC50) was 25 µM (active).

Turning to `CCCCCCCCCC[N+](C)(C)CCCCCCCCCC`, the concentration at half-maximal activity (AC50) was 5.51 µM (active).

On to `Cc1cc(-c2ccc(N)c(C)c2)ccc1N`, for which the compound was called inactive.

`Oc1ccc(C(c2ccc(O)cc2)(C(F)(F)F)C(F)(F)F)cc1`: the AC50 was 9.39 µM (active).

In the case of `CC(C)(c1ccccc1)c1ccc(O)cc1`, the compound was classed as inactive.

A word on the AC50: it is the midpoint of the concentration-response curve, whichever way the signal moves.
